# The whole screen tested about 63,000 compounds, of which about 75 (0.1%) were called active. What follows is part of a selection rich in actives, with near analogues and random picks from the rest. Unmarked numbers belong to inactive results. Cut-off read from the data, not from the text of the source: active = inhibition above about 21%; inactive = the rest.
# Target: Cathepsin B (Homo sapiens) (UniProt P07858)
# Test: human cathepsin B inhibitors, primary screen, biochemical, fluorogenic substrate (AID 453);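 note: 0% = enzyme with no compound and 100% = no enzyme blank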
# Conditions: purified cathepsin B, fluorescence, hits give high values,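 tested at 10 µM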
row,Structure (SMILES),inhibition
1,Cc1cc(=O)oc(C)c1C(=O)NC1CC(C)(C)NC(C)(C)C1,5.11%
2,Cc1ccc(C(=O)Nc2ccc3c(c2)OCO3)cc1S(=O)(=O)N1CCCCC1,49.6% (active)
3,O=C(O)C1CCN(S(=O)(=O)N2CCOCC2)CC1,4.13%
4,Cc1ccc(C(C(=O)NC2CCCCC2)N(C(=O)c2csnn2)C2CC2)o1 (stereo unspecified),4.47%
5,C/C(=C(\C#N)C(=O)NCCCN1CCOCC1)N(C)C,2.66%
6,CC(C)OC(=O)C(C#N)c1nc2ccccc2nc1N1CCN(Cc2ccc3c(c2)OCO3)CC1 (stereo unspecified),0.39%
7,Cc1cccc(-c2noc(-c3ccc(F)cc3)n2)c1,3.17%
8,Nc1scc(-c2ccncc2)c1Cl,3.27%
9,COCc1cc(C)nc(Nc2cc(C)ccc2C)c1C#N,4.86%
10,CCC(=O)c1ccc(OCC(O)CN2CC(C)OC(C)C2)cc1 (stereo unspecified),1.68%
11,CCn1c(COc2ccccc2)nnc1SCC(=O)Nc1ccc2c(c1)OCCO2,1.14%
12,COC(=O)C1=C(C)OC(N)=C(C#N)C1c1cc(OC)ccc1OC (stereo unspecified),4.88%
13,CC1(C)C/C(=C(/C#N)C(N)=O)CCO1,9.43%
14,Cc1ccc2nc(NC(=O)C3CCN(S(=O)(=O)c4ccc5c(c4)oc(=O)n5C)CC3)sc2c1,4.26%
15,Cc1cccc(N2CCN(C(=O)C3CCN(S(=O)(=O)c4cnc[nH]4)CC3)CC2)c1C,44.5% (active)
16,Cc1cc(C)c(S(=O)(=O)NCCCN2CCOCC2)cc1Br,1.5%
17,O=C(CSc1nnnn1C1CCCC1)Nc1ccc2c(c1)OCCO2,-2.88%
18,CC(C)(C)Oc1ncc(Br)c(OC(C)(C)C)n1,-1.01%
19,COc1cc(C2C(C(=O)c3sc(C)nc3C)=C(O)C(=O)N2CCN(C)C)cc(OC)c1OC (stereo unspecified),4.44%
20,COc1ccc(-c2nnc(SCC(=O)c3ccco3)n2-c2ccccc2)cc1,0.87%
21,CN(C)/C=C1\C=C(c2ccccc2)OC1=O,6.09%
22,CC(=O)Oc1cc2c(C(=O)NCCN3CCOCC3)c(C)oc2c2ccccc12,-1.15%
23,COC(=O)CCNc1ccc2c(c1)OCCO2,-7.3%
24,CCCSC1=C(C#N)C(c2ccccc2C)C(C(=O)OC)C(=O)N1 (stereo unspecified),-3.07%

row,Structure (SMILES),inhibition
1,CCOc1ccc(/C(O)=C2/C(=O)C(=O)N(Cc3cccnc3)C2c2ccc(N(C)C)cc2)c(C)c1 (stereo unspecified),1.4%
2,C=CCOc1nc2c(c(=O)n(C)c(=O)n2C)n1Cc1ccc(Cl)cc1Cl,0.74%
3,O=C(O)CCC(=O)NCc1ccc2[nH]c3c(c2c1)CCCC3,3.83%
4,C=CCOc1ccc(/C=N/n2cncn2)cc1OC,1.3%
5,COc1cccc(-c2nnc(NC(=O)c3ccc(S(=O)(=O)N(CC(C)C)CC(C)C)cc3)o2)c1,3.9%
6,COc1ccc(N2C(=O)C3CCCN3C2c2cccs2)cc1 (stereo unspecified),2.37%
7,CCCCc1nc2ccccc2c(=O)n1NC(=O)c1c(O)c2cccc3c2n(c1=O)CC3,-2.29%
8,O=C(C1CCN(S(=O)(=O)c2cnc[nH]2)CC1)N1CCN(Cc2ccc3c(c2)OCO3)CC1,5.41%
9,CCOC(=O)c1ccc(Nc2cc(C)nc3nc(C)nn23)cc1,-3.59%
10,CC(C)OC(=O)c1sc2nc3c(cc2c1N)C(=O)CCC3,1.67%
11,CCCCC(CCC(=O)Nc1ccc(C(=O)OCC)cc1)C(=O)O (stereo unspecified),-0.09%
12,COc1ccc(CCNC(=O)CSc2nnc(-c3cccc(F)c3)o2)cc1OC,1.18%
13,COc1ccc(C(=O)Nc2ccc3c(c2)OCO3)cc1OC,1.65%
14,O=C(Nc1ccc2c(c1)nc1n2CCCCC1)c1cc(S(=O)(=O)N2CCOCC2)ccc1Cl,-1.57%
15,CCOC(=O)CCc1c(C)c2ccc(OCc3nn[nH]n3)c(C)c2oc1=O,1.69%
16,Cc1ccccc1C(OCC(O)CN1CCCCC1CCO)c1ccccc1 (stereo unspecified),2.98%
17,Cc1ccc(NC(=O)NCC(c2cccnc2)N2CCOCC2)cc1 (stereo unspecified),-2.73%
18,Nc1nonc1-c1noc(-c2ccc(Br)o2)n1,25% (active)
19,C=C(Br)CN1CCN(CC(=C)Br)CC1,8.43%
20,Cc1nonc1NC(=O)c1ccccc1Br,-1.31%
21,Cc1ccc(NC(=O)CN(C)S(=O)(=O)c2cnc[nH]2)cc1C,3.83%
22,CCOc1ccc2c(c1)cc(CN(C(=O)CC)C1CCCCC1)c1nnnn12,10.1%
23,CC(C)c1nc(N2CCOCC2)c(C#N)c2c1COC(C)(C)C2,1.28%
24,O=c1[nH]c(=O)n(Cc2ccco2)c2c1C(C(F)(F)F)(C(F)(F)F)N=C(c1ccco1)N2,3.15%

row,Structure (SMILES),inhibition
1,Cc1ccccc1Nc1nnc(C)c(=O)[nH]1,-0.9%
2,CCOC(=O)N1CCC(Nc2c(NCCCN3CCN(c4ccc(OC)cc4)CC3)c(=O)c2=O)CC1,4.27%
3,C=C(C)CSc1nc(N)c2c3c(sc2n1)CCC3,-1.31%
4,COCCn1c(SCC(=O)Nc2cc(Cl)ccc2OC)nc2c(c1=O)SC(C)C2 (stereo unspecified),-1.89%
5,COc1ncnc2c1N=C1CC(C)(C)CC(N)=C1S2,-1.8%
6,CSc1nsc(SC)c1NC(=O)OC1CCCCC1,2.76%
7,O=C1Nc2ccccc2C12Nc1ccccc1S2 (stereo unspecified),-3.59%
8,CC1COC2C(O1)N(S(C)(=O)=O)CCN2S(C)(=O)=O (stereo unspecified),3.14%
9,N#CCCN(CCC#N)c1nnc(-c2ccccc2)s1,1.65%
10,O=C(Nc1ccccc1)c1cccnc1Nc1ccccc1,-3.06%
11,Cc1nnc(N(Cc2ccco2)C(=O)c2ccno2)s1,-4.93%
12,CN1c2ccccc2-c2nc3ccccc3n2C1c1ccco1 (stereo unspecified),-10.8%
13,CC(Sc1nncs1)C(=O)NCc1ccc2c(c1)OCO2 (stereo unspecified),-5.21%
14,CCCCNc1nc2c(c(=O)n(C)c(=O)n2C)n1Cc1cccc(OC)c1,0.69%
15,CCOc1cc(-c2conc2N)cc(OCC)c1OCC,0.88%
16,COc1ccc(-c2cc(C(=O)NC(C(=O)O)C(C)C)c(C)o2)cc1OC (stereo unspecified),5.71%
17,CCOc1ccc2[nH]c(=O)c(CN(CCCO)C(C)=O)cc2c1,2.29%
18,CCN(CC)CCCNC(=O)c1cc(-c2cccc(Cl)c2)on1,4.03%
19,CCCOc1ccc(/C(O)=C2/C(=O)C(=O)N(CCN(C)C)C2c2ccc(OC)c(OC)c2)cc1 (stereo unspecified),0.77%
20,COc1c(O)cccc1-c1nnn(CCC(=O)OCC(=O)c2ccccc2)n1,0.08%
21,O=C1N=C(N2CCOCC2)CS1,3.2%
22,CCOc1ccccc1C1NC(=O)NC(C)=C1C(=O)OCc1ccco1 (stereo unspecified),2.19%
23,Cc1ccsc1CNn1cnnc1SCc1ccccc1F,2.13%
24,C=CCn1c(C2CC(=O)N(c3ccc(C)cc3)C2)nc2ccccc21 (stereo unspecified),-1.25%

row,Structure (SMILES),inhibition
1,CC(C)(C)n1nnnc1C(c1cccs1)N(Cc1cccnc1)CC1CCCO1 (stereo unspecified),3.9%
2,N#CCSc1nc2ccccc2c(=O)n1-c1ccccc1,5.09%
3,COc1cccc(N2CCN(C(=O)C3CCCN(S(=O)(=O)c4cnc[nH]4)C3)CC2)c1 (stereo unspecified),-4.17%
4,CCCOc1ccc(C2C(C(=O)c3ccc(C)o3)=C(O)C(=O)N2CCCn2ccnc2)cc1 (stereo unspecified),2.38%
5,COc1ccccc1-c1nnc(SCC(=O)N2CC(C)CC(C)C2)o1 (stereo unspecified),-0.15%
6,CCCCOC(=O)c1[nH]c(C)c(C(=O)OC)c1C,4.33%
7,N#Cc1c(N)n(CCOC(=O)c2ccc(Cl)cc2)c2nc3ccccc3nc12,0.87%
8,CCCCSc1nc2c(c(=O)n1CC)SC(C)C2 (stereo unspecified),-3.44%
9,Cc1ccc(NC(=O)CSc2nnc(-c3cnccn3)n2Cc2ccco2)cc1C,3.51%
10,O=C(CN1CCOc2ccccc21)N1CCC(Cc2ccccc2)CC1,0.85%
11,COc1ccccc1NC(=O)CSc1nnc(Cc2cccn2C)n1-c1ccc(F)cc1,2.97%
12,O=c1c(F)cn(C2CCCO2)c(=O)n1Cc1ccccc1Cl (stereo unspecified),-1.02%
13,COc1ccc(/C(O)=C2/C(=O)C(=O)N(CCCN(C)C)C2c2ccccc2)cc1OC (stereo unspecified),0.7%
14,Cc1cc2cc(CN(Cc3cccs3)Cc3nnnn3CC3CCCO3)c(=O)[nH]c2cc1C (stereo unspecified),4.13%
15,C=CCn1c(COc2cccc3cccnc23)nnc1SCC(=O)OC,6.46%
16,CN1CCN(c2nc3c(c(=O)[nH]c(=O)n3C)n2Cc2cccc3ccccc23)CC1,5.25%
17,CCC(=O)c1ccc(OCC(O)CN2C(=O)NC(C)(C)C2=O)cc1 (stereo unspecified),2.56%
18,CCOc1cccc(-c2nn3c(-c4ccccn4)nnc3s2)c1,0.42%
19,O=C(CN1CCOCC1)Nc1ccc(NC(=O)CN2CCOCC2)c(Cl)c1,1.81%
20,Cc1cccc(N2C(=O)SC(N(CC(=O)O)c3cccc(C)c3)C2=O)c1 (stereo unspecified),8.43%
21,O=C(CSc1nnc2ccccn12)c1ccccc1,8.89%
22,CC(C)C(=O)N1CCN(c2nc(-c3ccccc3)c3c(c2C#N)CC(C)(C)OC3)CC1,1.01%
23,CC1(C)CC(=O)C(C2=NC(C)(C)Cc3ccccc32)=C(O)C1,0.19%
24,Cc1ccc(F)cc1NC(=O)Cc1nn(C)c(=O)c2ccccc12,2.55%

# Reference: PubChem BioAssay AID453 (PCMD, 2006)
